Experimental findings from article PMC4336329 (PLoS ONE, 2015) are described below.

Out of some 310,000 compounds screened, about 14,000 (4.5%) showed an effect of 50% or more. Effects have a minus sign here. The list comes from a sample in which strong results are over-represented; it also holds similar structures and randomly drawn compounds.
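Also: peak tail current of the secondary pulse compared with the same well before compound.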

The target of this experiment is human ether-à-go-go-related gene (hERG) potassium channel (human, UniProt Q12809). The experiment can be described thus: primary screen, population patch clamp on CHO cells stably expressing hERG; higher = less effect of the substance.
human ether-à-go-go-related gene (hERG) potassium channel, sequence (Q12809 whole entry, looked up): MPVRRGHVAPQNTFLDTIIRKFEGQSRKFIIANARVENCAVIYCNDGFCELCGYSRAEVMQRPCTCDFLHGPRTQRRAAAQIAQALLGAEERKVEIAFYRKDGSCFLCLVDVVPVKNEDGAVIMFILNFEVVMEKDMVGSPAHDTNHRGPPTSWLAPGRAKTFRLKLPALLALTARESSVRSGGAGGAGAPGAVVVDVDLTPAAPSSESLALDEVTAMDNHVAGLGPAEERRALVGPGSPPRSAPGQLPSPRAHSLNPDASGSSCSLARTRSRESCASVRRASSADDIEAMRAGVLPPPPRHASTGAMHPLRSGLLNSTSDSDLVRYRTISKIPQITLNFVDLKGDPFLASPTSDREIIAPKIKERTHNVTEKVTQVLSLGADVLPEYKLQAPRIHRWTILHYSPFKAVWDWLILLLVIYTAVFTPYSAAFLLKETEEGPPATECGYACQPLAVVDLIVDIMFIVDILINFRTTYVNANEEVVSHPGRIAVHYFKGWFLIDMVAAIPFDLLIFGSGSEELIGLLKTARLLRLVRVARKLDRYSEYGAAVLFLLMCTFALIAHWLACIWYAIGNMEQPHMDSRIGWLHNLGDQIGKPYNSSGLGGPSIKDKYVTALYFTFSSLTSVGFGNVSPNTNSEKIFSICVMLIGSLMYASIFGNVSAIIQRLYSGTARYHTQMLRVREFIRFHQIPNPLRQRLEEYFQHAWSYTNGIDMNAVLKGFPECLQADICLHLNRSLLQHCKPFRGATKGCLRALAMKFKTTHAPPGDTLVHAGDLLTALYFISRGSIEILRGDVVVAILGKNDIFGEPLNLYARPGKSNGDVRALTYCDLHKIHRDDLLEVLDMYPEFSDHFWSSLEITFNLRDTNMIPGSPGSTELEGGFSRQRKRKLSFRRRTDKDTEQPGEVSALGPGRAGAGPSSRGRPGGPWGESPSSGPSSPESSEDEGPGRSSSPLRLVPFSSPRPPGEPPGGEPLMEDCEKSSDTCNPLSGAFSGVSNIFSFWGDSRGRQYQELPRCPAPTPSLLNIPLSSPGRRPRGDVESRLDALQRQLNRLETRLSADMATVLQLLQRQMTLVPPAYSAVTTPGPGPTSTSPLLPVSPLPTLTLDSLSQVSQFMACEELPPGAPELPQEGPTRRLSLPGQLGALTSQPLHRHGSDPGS
Consider `CCC(NC(=O)C1CCCO1)c1ccccc1` (stereo not drawn), for which the “hERG current change (%, negative = inhibition) at 10uM” value is recorded as 22.8%.

`O=C(Nc1ccccc1C(=O)Nc1ccccc1)c1cccs1`: the “hERG current change (%, negative = inhibition) at 10uM” value is recorded as -0.413%.

`Fc1ccc(-c2oncc2-c2nnnn2-c2ccccc2)cc1F`: the “hERG current change (%, negative = inhibition) at 10uM” value is given as -15.4%.

For the molecule `O=C(CCSc1ccccc1)Nc1ncccn1`, the “hERG current change (%, negative = inhibition) at 10uM” value is reported as 14.9%.

With `CC1CCCCC1NC(=O)CCNC(=O)N1CC(=O)Nc2ccccc21` (stereo not drawn), the “hERG current change (%, negative = inhibition) at 10uM” value is on record as 10.5%.

With `COc1ccc(OCCn2c(N)nc3ccccc32)cc1`, the “hERG current change (%, negative = inhibition) at 10uM” value was -67.4%.

As to `CCOc1ccc2nc(CN3CCN(Cc4ccccc4OCC)C(CCO)C3)ccc2c1` (stereo not drawn), the “hERG current change (%, negative = inhibition) at 10uM” value was -56.9%.

For the molecule `CC(C)(C)OC(=O)N1CC(O)CC1C(=O)OCC(=O)c1ccc(Cl)cc1` (stereo not drawn), the “hERG current change (%, negative = inhibition) at 10uM” value is given as -16.4%.

With `O=C(NC1CCCCC1)C1CCC(CNS(=O)(=O)c2ccccc2)CC1` (stereo not drawn), the “hERG current change (%, negative = inhibition) at 10uM” value was 10.3%.

On to `CCN1CCN(C(=O)/C=C/c2ccc([N+](=O)[O-])cc2)CC1`, for which the “hERG current change (%, negative = inhibition) at 10uM” value is on record as -64.2%.

In the case of `O=C(Nc1cccnc1)c1ccc(Cl)c(S(=O)(=O)N2CCCCC2)c1`, the “hERG current change (%, negative = inhibition) at 10uM” value amounted to -15.6%.

Regarding `COc1ccc(-c2c[n+]3c4n2CCCCC4=C(c2ccc(Br)cc2)C3)cc1.[Br-]`, the “hERG current change (%, negative = inhibition) at 10uM” value is reported as -75.1%.

`CCN(CC)CCNC(=O)CSc1c2c(nc3cc(Cl)ccc13)CCCC2`: the “hERG current change (%, negative = inhibition) at 10uM” value was -64.1%.

`CCN1CCN(c2cc(C)c3cc(NC(=O)c4cc(OC)cc(OC)c4)ccc3n2)CC1`: the “hERG current change (%, negative = inhibition) at 10uM” value is -35.6%.

For the molecule `O/N=C1\CCSc2ccc(F)cc21`, the “hERG current change (%, negative = inhibition) at 10uM” value came out at -6.52%.

For `CCOc1ccc(N(C)S(=O)(=O)c2ccc3[nH]cc(C(=O)NCCCOC)c(=O)c3c2)cc1`, the “hERG current change (%, negative = inhibition) at 10uM” value was 3.51%.

On to `COc1cc(NC(=O)CN2C(=O)NC3(CCOc4ccccc43)C2=O)cc(OC)c1` (stereo not drawn), for which the “hERG current change (%, negative = inhibition) at 10uM” value was determined as -3.2%.

With `COc1ccccc1/C=C(/C#N)C(=O)O`, the “hERG current change (%, negative = inhibition) at 10uM” value turned out to be 18.5%.

In the case of `N/C(=N\OC(=O)c1cccnc1)c1ccc(Cl)cc1Cl`, the “hERG current change (%, negative = inhibition) at 10uM” value was 12.7%.

As to `Cn1cnc2cc(NCc3ccc(Cl)cc3)ccc21`, the “hERG current change (%, negative = inhibition) at 10uM” value is recorded as -18.3%.

Turning to `CCN1CCN(c2cc(C)c3cc(NC(=O)c4cccnc4Cl)ccc3n2)CC1`, the “hERG current change (%, negative = inhibition) at 10uM” value was -6.83%.

With `CC1Sc2ccc(S(=O)(=O)NCCc3ccccc3)cc2NC1=O` (stereo not drawn), the “hERG current change (%, negative = inhibition) at 10uM” value is listed as 12.5%.

On to `CCOc1ccccc1NC(=O)N1CCC(n2nnc3cc(C)ccc32)CC1`, for which the “hERG current change (%, negative = inhibition) at 10uM” value is -53.9%.

In the case of `COc1ccccc1-n1ccnc1SCC(=O)NC(C)(C)C`, the “hERG current change (%, negative = inhibition) at 10uM” value is recorded as 13.3%.

In the case of `O=C(NC1CCN(C(=S)Nc2ccc(F)cc2)CC1)c1ccco1`, the “hERG current change (%, negative = inhibition) at 10uM” value is recorded as -39%.

With `O=[N+]([O-])c1ccccc1S(=O)(=O)N1CCN(Cc2ccccc2)CC1`, the “hERG current change (%, negative = inhibition) at 10uM” value stood at -34.6%.

As to `O=C(O)CN=C1CC(c2ccccc2)CC(=O)/C1=C(/O)CCCN1C(=O)c2ccccc2C1=O` (stereo not drawn), the “hERG current change (%, negative = inhibition) at 10uM” value is 1.09%.

With `CC(C)(C)C(=O)Nc1ccc(S(=O)(=O)c2ccc(NC(=O)C(C)(C)C)cc2)cc1`, the “hERG current change (%, negative = inhibition) at 10uM” value was 18.6%.

In the case of `CC(=O)c1cccc(NS(=O)(=O)c2cc3c(cc2C)N(C(C)=O)CCO3)c1`, the “hERG current change (%, negative = inhibition) at 10uM” value is 14.3%.

`O=C(Nc1nc(-c2ccc(F)cc2)cs1)C1CCCO1` (stereo not drawn): the “hERG current change (%, negative = inhibition) at 10uM” value was -6.67%.

With `CCOc1ccc(Cc2nn[nH]n2)cc1`, the “hERG current change (%, negative = inhibition) at 10uM” value is 9.6%.

In the case of `COc1ccc(C(=O)N/N=C/c2ccc(N3CCOCC3)s2)cc1OC`, the “hERG current change (%, negative = inhibition) at 10uM” value is given as 11.6%.

For the molecule `CCN1CCCC1CN(Cc1cc2ccc(C)cc2[nH]c1=O)C(=S)Nc1ccc(OC)cc1OC` (stereo not drawn), the “hERG current change (%, negative = inhibition) at 10uM” value is recorded as -74.5%.

As to `N#Cc1c(NCCO)nc(NCc2ccccc2)c2c1CCN(Cc1ccccc1)C2`, the “hERG current change (%, negative = inhibition) at 10uM” value was -27.1%.

Take `CN(C)/C=C/C(=O)c1cnc2sccn2c1=O`: the “hERG current change (%, negative = inhibition) at 10uM” value is reported as 5.24%.

In the case of `O=C(Nc1cccnc1)c1cc2c(s1)-c1ccccc1OC2`, the “hERG current change (%, negative = inhibition) at 10uM” value was -2.06%.

Consider `COc1ccnc(Oc2ccccc2)c1C(N)=O`, for which the “hERG current change (%, negative = inhibition) at 10uM” value worked out at 20.2%.

With `CCOc1ccc(NC(=O)c2cccc3c2C(=O)N(Cc2cccnc2)C3)cc1`, the “hERG current change (%, negative = inhibition) at 10uM” value stood at -22%.

In the case of `Cc1ccc(-c2noc(CCC(=O)NCCN3CCN(Cc4ccccc4)CC3)n2)cc1`, the “hERG current change (%, negative = inhibition) at 10uM” value was -49%.

As for `Cc1cc(C)nc(NC(=O)Cc2ccc([N+](=O)[O-])cc2)c1`, the “hERG current change (%, negative = inhibition) at 10uM” value is given as -67.9%.

Consider `CCSc1nnc(N2C(=O)CC(c3ccsc3)C3=C2CC(C)(C)CC3=O)s1` (stereo not drawn), for which the “hERG current change (%, negative = inhibition) at 10uM” value was -6.24%.

Take `CC1CCN(CCC(=O)N2CCCc3c2c(=O)oc2ccc(O)cc32)CC1`: the “hERG current change (%, negative = inhibition) at 10uM” value is -14%.

`Cc1c(-c2cc[n+]([O-])cc2)oc2ccc(Br)cc2c1=O`: the “hERG current change (%, negative = inhibition) at 10uM” value was -54.2%.

`CCOC(=O)N1CCN(C(=O)/C(=C/c2cccc3ccccc23)NC(=O)c2ccc(OC)cc2)CC1`: the “hERG current change (%, negative = inhibition) at 10uM” value was -50.9%.

As to `Nc1nc(-c2ccc3c(c2)CCC(=O)N3)cs1`, the “hERG current change (%, negative = inhibition) at 10uM” value is reported as 16.5%.

As to `COc1cc(C(=O)Nc2ncccc2C)ccc1OCC(=O)N1CCOCC1`, the “hERG current change (%, negative = inhibition) at 10uM” value is recorded as -4.78%.

As to `Fc1ccc(CNCc2ccco2)cc1`, the “hERG current change (%, negative = inhibition) at 10uM” value is 11.5%.

Regarding `COc1ccc(CCNC(=O)COc2ncnc3cc([N+](=O)[O-])ccc23)cc1`, the “hERG current change (%, negative = inhibition) at 10uM” value is reported as -16.5%.

As for `CC1N(C)c2cc(NC(=O)c3ccco3)c(P(=O)(Nc3ccc([N+](=O)[O-])cc3)N3CCOCC3)cc2C1(C)C` (stereo not drawn), the “hERG current change (%, negative = inhibition) at 10uM” value is -56%.

Consider `CCOc1ccc(NC(=O)NCCCn2c(C)nc3cc(C)c(C)cc32)cc1`, for which the “hERG current change (%, negative = inhibition) at 10uM” value is on record as -55.5%.

For the molecule `COc1cc(OC)c(N(C)C(=O)c2cc3c(s2)-c2ccccc2S(=O)(=O)C3)cc1Cl`, the “hERG current change (%, negative = inhibition) at 10uM” value was determined as -13.2%.

`O=C(c1ccc(Cl)cc1)N1CCN(c2ncccn2)CC1`: the “hERG current change (%, negative = inhibition) at 10uM” value was 6.85%.

For `COc1cc(C(=O)OCCCN(C)C)cc(OC)c1OC.Cl`, the “hERG current change (%, negative = inhibition) at 10uM” value is given as 4.69%.

For `COc1ccc(CNC(=O)C[C@H]2C(=O)N(Cc3ccc(OC)cc3)C[C@@H]2Cc2ccccc2)cc1`, the “hERG current change (%, negative = inhibition) at 10uM” value was -45.9%.

As for `N#Cc1ccc(NC(=O)c2cc(S(=O)(=O)N3CCOCC3)ccc2N2CCCC2)cc1`, the “hERG current change (%, negative = inhibition) at 10uM” value was -80.4%.

In the case of `COc1ccc(/C=N/Nc2ncc(C(F)(F)F)cc2Cl)c(OC)c1OC`, the “hERG current change (%, negative = inhibition) at 10uM” value is -1.15%.

As for `O=C(CCN=C1NS(=O)(=O)c2ccccc21)OCC(=O)c1ccc(F)cc1`, the “hERG current change (%, negative = inhibition) at 10uM” value is -3.17%.
